Several values for one entry are separate records, joined by “and”; a condition that tells them apart may be missing. Equal entries are not always repeated. Among all 350,000 compounds or so, about 6,000 (1.7%) were called active. About 5% were inconclusive and are not listed. Shown is part of a subset that was picked to be rich in actives. Values without a mark were called inactive. Cut-off read from the data, not from the text of the source: active = CPE inhibition above about 20% (passing the limit was not always enough); inconclusive = no clear call, values can overlap the other calls; tested in BHK-21 cells.

This passage reports CPE inhibition results from PubChem BioAssay AID651640 (Broad Institute, 2012).

The assay is described as follows: protection of cells from dengue 2 killing – plate reader, single concentration, primary screen (AID 651640).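 Note: 0% = median of neutral control wells and 100% = median of positive control wells.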 Particulars: DENV2-infected cells, cytopathic effect rescue, at 9.99 µM, active compounds read high. A general note: Protection from cytopathic effect is a common read-out in antiviral testing.
Take `S=C(Nc1ccc(Cl)cc1Cl)N1CCCC1`: the CPE inhibition is -8.93%. In the case of `CN1c2ccc(Br)cc2[C@@H]2[C@@H](CCN2C(=O)C2CCCCC2)[C@H]1CO` it was 8.19%; in that of `C/C=C/c1ccc([C@@H]2[C@@H](CO)N(CC3CCCC3)C23CN(S(=O)(=O)CC)C3)cc1`, -5.75%. Turning to `Cc1ccccc1CN(C)C[C@H]1OCc2cn(nn2)CCCC(=O)N([C@@H](C)CO)C[C@H]1C`, the CPE inhibition is -8.88%.

Take `CC(C)NC(=O)N(C)C[C@H]1Oc2c(NC(=O)Nc3ccc(F)cc3)cccc2C(=O)N([C@@H](C)CO)C[C@@H]1C`: the CPE inhibition is 10.9%. For the compound `Cc1ccccc1NC(=O)Cc1nc(COC(=O)c2cccnc2Cl)cs1`, the CPE inhibition was 5.7%. Turning to `Cc1ccc(-n2nc3c(c2NC(=O)CCC2CCCCC2)CS(=O)C3)cc1` (configuration not stated), the CPE inhibition is -3.75%. The value for `CCCCCCSc1ccc(-c2nc3ccc(Cl)cn3c2NCc2ccccc2)cc1` was 3.27%; that for `O=C(C[C@H]1CC[C@@H](NC(=O)Nc2ccc(F)cc2)[C@H](CO)O1)NCc1cccc(F)c1` was 1.45%; that for `CC(C)CC#Cc1ccc2c(c1)O[C@H](CN(C)C(=O)Cc1cccnc1)[C@H](C)CN([C@@H](C)CO)S2(=O)=O` was -0.534%. Take `CCC1(c2ccccc2)NC(=O)N(CC(=O)c2ccc3c(c2)OCO3)C1=O` (configuration not stated): the CPE inhibition was 4.81%. As to `CN1OC[C@@H]2CN(C(=O)c3cccc4ccccc34)[C@H](c3ccc(N4CCCCC4)cc3)C[C@@H]21`, the CPE inhibition was 1.89%. In the case of `O=C(C[C@@H]1CC[C@@H]2[C@H](COC[C@@H](O)CN2S(=O)(=O)c2ccccc2)O1)NCC1CCCCC1` it was -12.1%; in that of `O=C(CC1CC1)N1[C@H](CO)[C@@H]2c3ccccc3N(S(=O)(=O)c3ccc(F)cc3)C[C@@H]21`, -3.84%; in that of `O=C(O)C[C@@H]1CC[C@H](NC(=O)CCN2CCCCC2)[C@H](CO)O1`, 20.1% (active).

With `CN1OC[C@@H]2CN(C(=O)C(C)(C)C)[C@H](c3ccc(-n4ccnc4)cc3)C[C@@H]21`, the CPE inhibition is -4.59%. As to `COc1ccc2c3c(n(C)c2c1)[C@H](CO)N(CC1CCCCC1)CC31CCN(Cc2nccs2)CC1`, the CPE inhibition is 22.7% (active).

As for `C[C@@H]1CN([C@@H](C)CO)C(=O)c2cc(C#CCc3ccccc3)cnc2O[C@@H]1CN(C)C(=O)C1CCOCC1`, the CPE inhibition was 95.4% (active).

In the case of `CN1CCN(C(=O)C[C@@H]2CC[C@@H]3[C@@H](COc4ccc(NC(=O)c5ccc(F)c(F)c5)cc4C(=O)N3C)O2)CC1`, the CPE inhibition was -5.7%. In the case of `COc1ccccc1CNC(=O)CCCN1C(=O)NC2(CCCC2)C1=O` it was 54.7% (active); in that of `COc1ccc(NC(=O)N(C)C[C@H]2OCCCC[C@@H](C)Oc3ccc(NS(=O)(=O)c4ccc(F)cc4)cc3C(=O)N([C@H](C)CO)C[C@H]2C)cc1`, 10.2%; in that of `C[C@@H]1CN([C@@H](C)CO)C(=O)Cc2cc(NC(=O)Nc3ccc(C(F)(F)F)cc3)ccc2O[C@H]1CN(C)Cc1ccc(C(=O)O)cc1`, 30.9% (active). For the compound `C[C@H]1CN([C@@H](C)CO)C(=O)Cc2cc(NC(=O)C3CC3)ccc2O[C@@H]1CN(C)S(=O)(=O)c1cccs1`, the CPE inhibition was 0.692%.

Take `COC(=O)[C@]12C[C@H](CC(=O)NCCCCc3ccccc3)C(=O)N(Cc3ccc4c(c3)OCO4)C1=C[C@H](C(C)(C)C)O[C@@H]2C`: the CPE inhibition was 1.32%. In the case of `C/C=C\C=C\C(=O)N1CC2(CC(c3cccc(NC(=O)/C(C)=C\C)c3)=NO2)C[C@H]1C(N)=O` (some centres not stated) it was 11.7%. In the case of `COCC(=O)Nc1ccc2c(c1)[C@H]1C[C@H](CC(=O)OC)O[C@@H](CO)[C@H]1O2` it was -10.3%.

Regarding `COc1ccccc1C(=O)NCCC(=O)NN1C(=O)NC2(CCCCC2)C1=O`, the CPE inhibition was 0.164%. For `Cc1ccc(S(=O)(=O)Nc2ccc3c(c2)C(=O)N([C@@H](C)CO)C[C@H](C)[C@@H](CN(C)C(=O)Nc2ccc(F)cc2)OCCCC[C@H](C)O3)cc1`, the CPE inhibition was 0.458%. The value for `C[C@@H](O)C#Cc1ccc([C@H]2[C@H](CO)N3CCCCN(C(=O)c4ccc(F)cc4)C[C@@H]23)cc1` was 22.8% (active); that for `COc1ccc(CCNC(=S)N2CCN(S(=O)(=O)c3ccc(Cl)cc3)CC2)cc1` was 0.363%. `Cc1ccc(C(=O)C(=S)N2CCOCC2)cc1`: the CPE inhibition is 41.4% (active).

Consider `C[C@H](CO)N1C[C@H](C)[C@H](CN(C)C)Oc2ccc(NC(=O)Cc3ccccc3)cc2CC1=O`, for which the CPE inhibition was 9.5%. For the compound `CCCCNc1c(-c2cccc(Sc3ccc(OC)cc3)c2)nc2ccccn12`, the CPE inhibition is -17.2%. Turning to `Cc1ccccc1-c1ccc([C@@H]2[C@@H](CO)N3CCCCN(C(=O)Nc4cccc(F)c4)C[C@H]23)cc1`, the CPE inhibition is -1.69%. As to `O=C1CN(S(=O)(=O)c2ccccc2)C[C@H]2[C@H](c3ccc(C4=CCCC4)cc3)[C@@H](CO)N12`, the CPE inhibition is -1.48%. Regarding `C[C@@H]1CN([C@@H](C)CO)C(=O)c2cc(NC(=O)Cn3cnnn3)ccc2O[C@H]1CN(C)Cc1ccc(C(F)(F)F)cc1`, the CPE inhibition is -5.69%. For `COc1ccc(NC(=O)N(C)C[C@H]2OCCCC[C@@H](C)Oc3ccc(NC(=O)NC4CCCCC4)cc3C(=O)N([C@H](C)CO)C[C@H]2C)cc1`, the CPE inhibition is 9.97%. For `C/C=C/c1ccc([C@@H]2[C@@H](CO)N(C(C)=O)[C@H]2CN(C)C(=O)CN(C)C)cc1`, the CPE inhibition was 8.38%. `O=S(=O)(Cc1ccccc1)N1CCCCN2[C@@H](CO)[C@H](c3ccc(-c4ccccc4)cc3)[C@@H]2C1`: the CPE inhibition is 59% (active). The value for `C[C@@H]1CN([C@@H](C)CO)C(=O)c2c(c3ccccc3n2C)-c2ccccc2CO[C@H]1CN(C)Cc1cccc(C(=O)O)c1` was 8.1%; that for `C[C@@H]1CN([C@H](C)CO)C(=O)c2cccc(NC(=O)c3ccncc3)c2O[C@@H]1CN(C)S(=O)(=O)c1cn(C)cn1` was 15%. The value for `CCN1[C@@H]2Cn3c(ccc(-c4cccc(OC)c4)c3=O)[C@H]1[C@@H](C(=O)N(C)C)[C@@H]2CO` was -1.41%.

Consider `CO[C@@H]1CN(C)C(=O)c2ccc(NS(=O)(=O)c3ccc(Cl)cc3)cc2OC[C@H](C)N(C(=O)NC(C)C)C[C@H]1C`, for which the CPE inhibition was 9.25%. Consider `COc1ccccc1-c1ccc2n(c1=O)C[C@H]1[C@H](CO)[C@@H](C(=O)N[C@@H](C)c3ccccc3)[C@@H]2N1C`, for which the CPE inhibition was -8.56%. Turning to `COc1cc(C(=O)OCCCN2CCOCC2)cc(OC)c1OC`, the CPE inhibition was 49.2% (active). The value for `O=C(Cc1ccccc1)N1C[C@H]2[C@@H](c3ccccc31)[C@H](CO)N2C(=O)C1CCOCC1` was 2%. The value for `CCC(=O)N(C)C[C@@H]1Oc2cc(C#C[C@H](C)O)ccc2S(=O)(=O)N([C@H](C)CO)C[C@@H]1C` was 8.89%; that for `CCC(=O)N(C)C[C@@H]1Oc2ncc(-c3ccccc3OC)cc2C(=O)N([C@@H](C)CO)C[C@@H]1C` was -0.292%; that for `C[C@@H]1CN([C@@H](C)CO)C(=O)Cc2cc(NC(=O)CCN3CCOCC3)ccc2O[C@@H]1CN(C)CC1CC1` was -11.7%. For the compound `CCC(=O)Nc1ccc2c(c1)C(=O)N(C)[C@@H]1CC[C@H](CC(=O)NCCc3ccncc3)O[C@@H]1CO2`, the CPE inhibition was -5.57%.

On to `C[C@]1(C(=O)NCCc2c[nH]c3ccccc23)C=C[C@@H](Cc2ccccc2)N1C(=O)c1ccccc1`, for which the CPE inhibition was 40.2% (active). `COc1ccc(SSc2ccc(OC)cc2C(=O)O)c(C(=O)O)c1`: the CPE inhibition was 2.7%. The value for `C[C@H]1CCCCO[C@H](CN(C)C(=O)CCC(F)(F)F)[C@@H](C)CN([C@@H](C)CO)C(=O)c2cc(NC(=O)Nc3ccc4c(c3)OCO4)ccc2O1` was -12.5%; that for `c1ccc(-c2ccc(OCCN3CCOCC3)cc2)cc1` was 27.1% (active); that for `CCCNC(=O)C[C@@H]1CC[C@@H]2[C@H](COc3ccc(NC(=O)C4CCOCC4)cc3C(=O)N2C)O1` was 11.7%. In the case of `COC(=O)C[C@@H]1C=C[C@@H](NS(=O)(=O)c2cccc(OC)c2)[C@@H](CO)O1` it was 1.84%; in that of `O=C(Nc1ccccc1)N[C@@H]1CC[C@H](CCn2cc(-c3ccccc3F)nn2)O[C@@H]1CO`, 10.9%. In the case of `Cn1cnc(CCNC(=O)C[C@H]2CC[C@H]3[C@@H](COC[C@H](O)CN3C(=O)C3CCCC3)O2)c1` it was -0.992%; in that of `COc1cccc(C(=O)Nc2ccc3c(c2)C(=O)N(C)[C@H]2CC[C@H](CC(=O)N[C@@H](C)c4ccccc4)O[C@H]2CO3)c1`, -3.06%.

For `COc1ccc(NC(=O)N(C)C[C@@H]2OCCCC[C@@H](C)Oc3ccc(NC(=O)NC4CCCCC4)cc3C(=O)N([C@H](C)CO)C[C@@H]2C)cc1`, the CPE inhibition is 1.54% and 2.7%. For `CCc1ccc(C(=O)CSc2nnc(C)c(=O)[nH]2)cc1`, the CPE inhibition was -2.63%. In the case of `CCC(=O)N1C[C@H](C)[C@H](OC)CN(C)C(=O)c2ccc(NC(=O)Nc3ccccc3)cc2OC[C@H]1C` it was -7.71%; in that of `C/C=C(\C)C(=O)N1CC2(CC(c3cccc(NC(=O)CCCCC)c3)=NO2)C[C@@H]1C(N)=O` (some centres not stated), 85.8% (active). In the case of `C[C@H](CO)N1C[C@H](C)[C@@H](CN(C)Cc2ccccn2)Oc2ncc(C3=CCCC3)cc2C1=O`, the CPE inhibition is 49.6% (active). In the case of `CO[C@@H](CN(C)C(=O)c1cnccn1)[C@H](C)CN([C@H](C)CO)S(=O)(=O)c1ccc(C)cc1` it was -0.652%; in that of `C[C@@H]1CN([C@@H](C)CO)C(=O)Cc2cc(NC(=O)CCCCCC(=O)Nc3ccccc3N)ccc2O[C@H]1CN(C)C(=O)Nc1ccc(C(F)(F)F)cc1`, 0.365%; in that of `O=C(CSc1nc2ccccc2c(=O)n1-c1ccc(F)cc1)NC1CC1`, -10.2%.
